{"source": "PubChem BioAssay (NCI)", "note": "This is part of a sample that, as a whole, favours compounds with a hit. Of some 79,000 tested, about 15% had one in any assay. The source made the active and inactive calls. No stated cut-off is given here; in the data, active means growth inhibition above about 70%; inactive means the rest."}
{"test": "NCI Yeast Anticancer Drug Screen. Data for the rad50 strain (AID 155);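 further: 0% = growth of vehicle-only cultures of the same strain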", "conditions": "S. cerevisiae rad50 strain growth inhibition, active compounds read high; at 50.0 µM unless noted", "summary_of_the_method": "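Vehicle-treated cultures provide the reference for the growth inhibition reported for compound-exposed, repair-deficient yeast.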"}
{"smiles": "O=C(OCC1OCOC2C(COC(=O)c3ccccc3)OCOC12)c1ccccc1", "note": "(stereo not given)", "growth inhibition": "9.05% (inactive)"}
{"smiles": "CCOC(=O)/N=N/C(C)(C)OC(C)=O", "growth inhibition": "-10.5% (inactive)"}
{"smiles": "CC(=O)CC(C[N+](=O)[O-])c1ccccc1", "note": "(stereo not given)", "growth inhibition": "-4.7% (inactive)"}
{"smiles": "O=c1cc(-c2ccccc2)[nH]c2c(F)ccc(F)c12", "growth inhibition": "-27.4% (inactive)"}
{"smiles": "CCCN(CCC)C(=O)c1ccccc1C", "growth inhibition": "9.5% (inactive)"}
{"smiles": "OCC(O)COc1ccc(F)cc1", "note": "(stereo not given)", "growth inhibition": "19.7% (inactive)"}
{"smiles": "CN(C)CCC(C#N)c1ccccc1", "note": "(stereo not given)", "growth inhibition": "-18.6% (inactive)"}
{"smiles": "COc1cc(/C=C/C(=O)O)ccc1O", "growth inhibition": "-6.1% (inactive)"}
{"smiles": "COC(=O)c1c(C)nc(C)c(N=O)c1-c1ccccc1C(F)(F)F", "growth inhibition": "6.4% (inactive)"}
{"smiles": "Cc1c2ccccc2nc(CS(C)(=O)=O)[n+]1[O-]", "growth inhibition": "-16.9% (inactive)"}
{"smiles": "O=P1(NC23CC4CC(CC(C4)C2)C3)OC(CCl)=NC1c1ccc(C2N=C(CCl)OP2(=O)NC23CC4CC(CC(C4)C2)C3)cc1", "note": "(stereo not given)", "growth inhibition": "-56.6% (inactive)"}
{"smiles": "CN(C)C(=O)NCCN(CCNC(=O)N(C)C)C(=O)N(C)C", "growth inhibition": "-1.7% (inactive)"}
{"smiles": "CCOC(=O)C(=O)C(NC(=O)Cc1ccccc1)C(=O)OCC", "note": "(stereo not given)", "growth inhibition": "27.2% (inactive)"}
{"smiles": "CN(/C(=N/C(=S)NCc1ccccc1)SCc1ccccc1)c1ccccc1", "growth inhibition": "38% (inactive)"}
{"smiles": "CC1Sc2ccccc2-c2[nH]c3ccccc3c21", "note": "(stereo not given)", "growth inhibition": "32.8% (inactive)"}
{"smiles": "Cc1nc(-c2ccc(N=Cc3ccc(N4CCC5(CCCCC5)CC4)cc3)cc2)cs1", "growth inhibition": "25% (inactive)"}
{"smiles": "Cc1cc(=O)c2c(o1)C(=O)c1occc1C2=O", "growth inhibition": "-9.5% (inactive)"}
{"smiles": "COC1CCC2C3CCC(C3)C12", "note": "(stereo not given)", "growth inhibition": "26.9% (inactive)"}
{"smiles": "O=C(c1ccc(Cl)cc1)c1ccccc1C(=O)c1ccc(Cl)cc1", "growth inhibition": "0.8% (inactive)"}
{"smiles": "CCOC(=S)SCC(=O)CSC(=S)OCC", "growth inhibition": "73.8% (active)"}
{"smiles": "CCCCN(CCCC)C(=O)c1cccc(C)c1", "growth inhibition": "13.7% (inactive)"}
{"smiles": "CCC(O)C(C)(C)[N+](=O)[O-]", "note": "(stereo not given)", "growth inhibition": "3.35% (inactive)"}
{"smiles": "COc1c2c(cc3c1C(CCCc1ccccc1)N(C)CC3)OCO2", "note": "(stereo not given)", "growth inhibition": "22.4% (inactive)"}
{"smiles": "CCCCNC(=O)/C(=C\\c1ccc(OC)c(OC)c1)NC(=O)c1ccccc1", "growth inhibition": "-63.5% (inactive)"}
{"smiles": "NC(=O)Nc1nc2ccccc2[nH]1", "growth inhibition": "-26.2% (inactive)"}
{"smiles": "COC(=O)c1c(C)ccc(C)c1Nc1cc(C)ccc1C", "growth inhibition": "-2.65% (inactive)"}
{"smiles": "CCOC(=O)c1cnc2sc3ccc4ccccc4c3n2c1=O", "growth inhibition": "51.9% (inactive)"}
{"smiles": "O=C1c2ccccc2C(=O)N1CCCCCCS(=O)(=O)Cl", "growth inhibition": "13.7% (inactive)"}
{"smiles": "CCS(=O)(=O)/C=C/c1cccs1", "growth inhibition": "-9.1% (inactive)"}
{"smiles": "O=C(N/N=C(\\c1nc2ccc(Cl)cc2[nH]c1=O)C(O)c1ccccc1Cl)c1ccncc1", "note": "(stereo not given)", "growth inhibition": "16.6% (inactive)"}
{"smiles": "CCCC(=O)NC1CCCCC1", "growth inhibition": "-22.2% (inactive)"}
{"smiles": "CCCCCP(=O)(O)O.[Cu+2]", "growth inhibition": "-41.4% (inactive)"}
{"smiles": "C=C1CC2(OC1=O)c1ccccc1C=Cc1ccccc12", "growth inhibition": "26.8% (inactive)"}
{"smiles": "c1ccc(CN2CCOC2)cc1", "growth inhibition": "15.6% (inactive)"}
{"smiles": "CCOC1=Nc2ccccc2C1(C)CCO", "note": "(stereo not given)", "growth inhibition": "-45.5% (inactive)"}
{"smiles": "CC1NC(=O)OC12CCCCC2", "note": "(stereo not given)", "growth inhibition": "16.4% (inactive)"}
{"smiles": "CCCOC(=O)C1C(=O)CC(c2ccccc2)C1c1ccccc1", "note": "(stereo not given)", "growth inhibition": "1.95% (inactive)"}
{"smiles": "COc1ccc(-c2oc(=O)c3ccccc3c2-c2ccccc2)cc1", "growth inhibition": "7.25% (inactive)"}
{"smiles": "C=C1CCCC(C)(C)[C@@H]1CC/C(C)=C/Cn1c2cccc(=O)c-2nc2ccccc21", "growth inhibition": "12.8% (inactive)"}
{"smiles": "C[C@H](CCC1=NCCN1)[C@H]1CC[C@H]2[C@@H]3CC[C@@H]4C[C@H](O)CC[C@]4(C)[C@H]3CC[C@]12C", "growth inhibition": "91.6% (active)"}
